Screening data deposited in PubChem BioAssay by several laboratories.
TLR9-MyD88 inh: inhibitors of TLR9-MyD88 association in cells, primary screen, cell-based, CHO, BLA complementation, fluorescence. Toll-like receptor 9 (Homo sapiens) + Myeloid differentiation primary response protein …. CCF4 FRET ratio. inhibition, % at 4.98 µM. actives 0.21% (n = 340,000);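 active means inhibition above the mean over all tested compounds plus 3 SD, cut at about 21% in these data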;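 further: 0% = DMSO only wells and 100% = clavulanate BLA inhibitor control wells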
ABCB6 inh 2: ABCB6 transporter inhibitors, primary screen, K562-ABCB6 cells, flow cytometry, MLPCN library; fluorescence ratio to DMSO, % at 10 µM; actives 0.19% (n = 360,000); K562-ABCB6 porphyrin accumulation, 1 h; stronger effect = lower value; ATP-binding cassette sub-family B member 6 (Homo sapiens), Q9NP58; AID 602162, 2011;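 active means fluorescence ratio to DMSO below 75%, the collection mean minus 3 SD; inconclusive means too few cells collected in the well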;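 further: signal is porphyrin accumulated inside mitochondria; 100% equals median channel fluorescence of DMSO control wells; lower ratio means ABCB6 inhibition with less porphyrin fluorescence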
Target sequence (Q9NP58 whole entry, looked up): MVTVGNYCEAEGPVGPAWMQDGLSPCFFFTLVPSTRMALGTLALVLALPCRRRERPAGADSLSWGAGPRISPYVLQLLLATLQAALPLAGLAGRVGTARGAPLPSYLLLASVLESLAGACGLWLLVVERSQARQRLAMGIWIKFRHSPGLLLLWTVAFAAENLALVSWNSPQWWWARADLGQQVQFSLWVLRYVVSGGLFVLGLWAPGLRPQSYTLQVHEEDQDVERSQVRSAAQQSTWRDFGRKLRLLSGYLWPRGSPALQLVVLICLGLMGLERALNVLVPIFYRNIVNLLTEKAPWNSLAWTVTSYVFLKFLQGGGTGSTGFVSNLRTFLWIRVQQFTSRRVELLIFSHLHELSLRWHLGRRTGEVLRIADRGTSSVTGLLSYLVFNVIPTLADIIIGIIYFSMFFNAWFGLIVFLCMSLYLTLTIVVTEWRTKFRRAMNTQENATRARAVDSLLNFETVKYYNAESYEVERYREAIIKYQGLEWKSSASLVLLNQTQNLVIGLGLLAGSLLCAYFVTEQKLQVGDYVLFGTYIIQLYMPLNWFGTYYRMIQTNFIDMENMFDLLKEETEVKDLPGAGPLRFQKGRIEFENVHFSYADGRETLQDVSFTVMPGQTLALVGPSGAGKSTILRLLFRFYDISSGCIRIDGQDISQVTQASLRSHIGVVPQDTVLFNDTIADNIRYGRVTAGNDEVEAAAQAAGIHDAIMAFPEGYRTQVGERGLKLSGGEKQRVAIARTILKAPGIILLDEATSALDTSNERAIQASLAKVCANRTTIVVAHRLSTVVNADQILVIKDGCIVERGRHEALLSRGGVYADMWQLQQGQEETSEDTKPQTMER
TLR4-MyD88 BLA: inhibitors of TLR4-MyD88 association in cells, primary screen, cell-based, HeLa CL3-4, BLA complementation, FRET ratio; Toll-like receptor 4 (Homo sapiens) + Myeloid differentiation primary response protein …; HeLa CL3-4 TLR4/MyD88 BLA complementation; inhibition, % at 8.4 µM; actives 0.18% (n = 200,000); AID 861, 2007; in the data active means inhibition above about 25%;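 further: 0% = vehicle and 100% = reference inhibitor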
NOD2 RIPK2 PPI: NOD2-RIPK2 binding disruptors in cells, primary screen, fluorescence, CHO cells, BLA complementation; AID 624267, 2012; Receptor-interacting serine/threonine-protein kinase 2 (Homo sapiens), O43353; CCF4 ratio; inhibition, % at 4.98 µM; actives 0.38% (n = 360,000); in the data active means inhibition above about 21%;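 further: 0% = vehicle only and 100% = reference blocker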
Myeloid diff MLP: induction of myeloid progenitor differentiation, primary screen, cell-based, flow cytometry, MLPCN library; actives 1% (n = 360,000); ER-HoxA9 myeloid progenitors, lysozyme-GFP differentiation; calls only at 10 µM;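 active means normalized GFP-positive differentiation at or above the plate's own cutoff, the solvent-only control mean plus 3 SD; inconclusive means no clear call, values can overlap the other calls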;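 further: cells exposed to compound for four days before flow analysis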
ABCB6 blocker 1: ABCB6 transporter inhibitors, confirmation, K562-ABCB6 cells, flow cytometry, cherry pick 1 | 700 tested, under 10 active | K562-ABCB6 porphyrin accumulation, 1 h; stronger effect = lower value | ratio response (% of DMSO), % at 10 µM | shares compounds with ABCB6 inh 2;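 active means repeat-averaged ratio response below 75% of DMSO, the collection mean minus 3 SD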;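 further: median porphyrin fluorescence at 575 nm with 488 nm excitation from mitochondria; lower ratio means less porphyrin signal so ABCB6 inhibition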
The depositor's hits bear a star; i = inactive; ? = inconclusive; nt = not tested or not shown. Rows were chosen to be rich in hits. Some 1.7% of all compounds tested hit in one or more screens of this group.

SMILES	TLR9-MyD88 inh	ABCB6 inh 2	TLR4-MyD88 BLA	NOD2 RIPK2 PPI	Myeloid diff MLP	ABCB6 blocker 1
CC(C)(C)NC(=O)CCc1nnc(Cc2c[nH]c3ccccc23)o1	8	97	12	-5	i	nt
CC(C)(C)N(Cc1ccccc1)C(=O)COC(=O)c1ccc2ccccc2n1	-6	97	nt	5	i	nt
Cc1cc(S(=O)(=O)NC2CCCCC2)ccc1OCC(=O)NCC1CCCO1 (centres undefined)	7	73*	-1	-4	i	99
COc1ccccc1C(=O)NCCC(=O)N1CC(C)OC(C)C1 (centres undefined)	0	100	nt	-6	i	nt
CCN(CC)C(=O)C1=C(C)N(CCCN2CCCC2=O)C(=O)C(CC(=O)NC2CCCC2)C1 (centres undefined)	-2	97	nt	1	i	nt
CC(C)(C)NC(=O)NC(=O)CN1C(=O)NC(c2ccccc2)(c2ccccc2)C1=O	-9	98	nt	-13	i	nt
Cc1nn(Cc2c(F)c(F)c(F)c(F)c2F)c(C)c1NC(=O)c1c(-c2ccccc2)nn(-c2ccccc2)c1C	6	38*	-8	6	i	98
Cc1nn(C(C)C(=O)NCCCN2CCCCCC2)c(=O)c2cc3sccc3n12 (centres undefined)	-11	103	nt	3	i	nt
O=C(c1ccc(COc2ccc3ccccc3c2)o1)N1N=C(C(F)F)CC1(O)C(F)F (centres undefined)	4	103	-1	-1	i	101
CC1(C)CC(n2c(NCCO)nc3c(c2=O)C2(CCCC2)Cc2ccccc2-3)CCO1 (centres undefined)	0	87	-5	16	i	nt
CN(Cc1ccc(F)cc1)C(=O)C(c1ccccc1)c1ccccc1	-2	93	nt	0	i	nt
O=S(=O)(c1ccc(C(F)(F)F)cc1)N1CCN(CCc2ccccc2)CC1	5	95	nt	-9	i	nt
Cc1c(C(=O)NCc2ccc(F)cc2)c(-c2ccccc2)nn1-c1ccccc1	7	101	6	-1	i	nt
COc1ccc(CC(N)c2csc(NC(=O)c3ccccc3)n2)cc1 (centres undefined)	nt	71*	nt	-8	i	103
CC(=O)Nc1ccc(-c2ccnc3c2CC(C(=O)Nc2cccc(OC(F)(F)F)c2)O3)cc1 (centres undefined)	nt	74*	nt	0	i	102
Cc1ccccc1-c1cnc(C(O)c2cccc(C)c2C)[nH]1 (centres undefined)	nt	70*	nt	-13	i	100
CC1(C)Cn2c(nnc2-c2ccccc2)S1	2	74*	3	-2	i	102
Cc1csc(-c2nc3ccccc3n2C(C(=O)NC(C)(C)C)c2cc3ccccc3o2)c1 (centres undefined)	nt	nt	nt	-1	i	nt
O=c1c2c(nc(NCCO)n1CC1CCCCC1)-c1ccccc1CC21CCCC1	4	61*	7	0	i	100
CC(C)CNC(=O)NC(=O)CSc1nc2ccccc2n1CC(C)C	-21	100	2	-8	i	nt
CCOC(=O)CC1C(=O)NCCN1C(=O)c1ccc(C)cc1 (centres undefined)	-4	96	nt	-4	i	nt
Cc1ccc(C(=O)Nc2nnc(-c3ccco3)o2)cc1	2	95	6	-16	i	nt
O=C(c1cc2c(s1)-c1ccccc1OC2)N1CCN(c2ccccc2)CC1	4	102	14	-17	i	nt
CCOc1ccc(OCCN2C(=O)NC(Cc3c[nH]c4ccccc34)C2=O)cc1 (centres undefined)	10	98	2	-9	i	nt
c1ccc2cc(CSCc3nc4ccccc4[nH]3)ccc2c1	4	95	-3	2	i	nt
SMILES	TLR9-MyD88 inh	ABCB6 inh 2	TLR4-MyD88 BLA	NOD2 RIPK2 PPI	Myeloid diff MLP	ABCB6 blocker 1
Cn1c(=O)c2cc(NC(=O)CCc3ccccc3)ccc2n1Cc1cccc(C(F)(F)F)c1	nt	103	nt	-1	i	nt
Fc1ccc(Nc2nc(NCc3cccs3)nc3ccsc23)cc1	nt	98	nt	-6	i	nt
O=C(O)C1C2C=CC(C2)C1C(=O)Nc1cccc(F)c1 (centres undefined)	-2	58*	-2	-7	i	101
Cc1cc(C(=O)NCCN2CCOCC2)c2ccccc2n1	4	74*	nt	-10	i	103
COc1ccc(-n2c(C)cc(-c3csc(NC(=O)c4ccc(S(=O)(=O)N(C)C)cc4)n3)c2C)cc1	-6	99	-17	-11	i	nt
CCOC(=O)c1sc(NC(=O)C(CC)Sc2nnc3c4ccccc4n(C(C)C)c3n2)nc1C (centres undefined)	1	93	-6	9	i	nt
CCN(CC)C(=S)NC(=O)c1cc(OC)c(OC)c(OC)c1	-5	96	14	-9	i	nt
Cc1ccc(S(=O)(=O)N(C)CC(=O)NCCCn2ccnc2)cc1	-5	61*	nt	8	i	101
CCOC(=O)Cc1nnc(NC(=O)C(CC)Sc2nnc3c4ccccc4n(C)c3n2)s1 (centres undefined)	-5	74*	-4	3	i	100
O=C(CSc1nc2ccccc2nc1N1CCCCC1)N1CCN(c2ccccc2)CC1	0	92	nt	-11	i	nt
CC1Cc2ccccc2N1C1=NS(=O)(=O)c2ccccc21 (centres undefined)	-7	73*	-18	-10	i	102
N#Cc1ccsc1NC(=O)COC(=O)c1ccc(NC(N)=O)cc1	5	74*	-5	-1	i	98
O=C(N/N=C/c1c(O)ccc2ccccc12)c1cccnc1	6	105	nt	-4	?	nt
COc1cc2c(C(=O)N(C)c3ccc(F)cc3)cn(C)c(=O)c2cc1OC	4	14*	nt	-3	i	99
CCCCCN(C(=O)CCC(=O)OCC(=O)c1ccc(CCC)cc1)c1c(N)n(CCCC)c(=O)[nH]c1=O	0	73*	nt	-1	i	98
CCCn1c(SC(C)C(=O)NCC2CCCO2)nc2sc(CC)cc2c1=O (centres undefined)	4	96	nt	-1	i	nt
CCN(CC)CCNc1nc2c(c(=O)n(C)c(=O)n2C)n1C/C=C(/C)Cl	-2	73*	5	-8	i	100
CCOC(=O)C(=O)/C(=C\N(C)C)c1onc(-c2c(Cl)cccc2Cl)c1C(=O)OC	-3	107	-1	3	i	nt
